From PubChem
Sampled rows, rich in hits. Any-hit rate of the full collection: about 12%.
G9a inh: qHTS Assay for Inhibitors of Histone Lysine Methyltransferase G9a; Histone-lysine N-methyltransferase EHMT2 (Homo sapiens), Q96KQ7; G9a H3K9 monomethylation, AlphaScreen, 2 h; Potency, µM (series often up to 102 µM), for inactives: at the top dose activity, negative = inhibition, actives largely listed as inhibitors; 8.8% of 350,000 active; AID 504332, 2011; further: on the % scale 0 is the no-effect control and ±100 the full control effect; nearly all actives have a fitted effect of over 75% in size
Target sequence (Q96KQ7 913-1193 limits assumed): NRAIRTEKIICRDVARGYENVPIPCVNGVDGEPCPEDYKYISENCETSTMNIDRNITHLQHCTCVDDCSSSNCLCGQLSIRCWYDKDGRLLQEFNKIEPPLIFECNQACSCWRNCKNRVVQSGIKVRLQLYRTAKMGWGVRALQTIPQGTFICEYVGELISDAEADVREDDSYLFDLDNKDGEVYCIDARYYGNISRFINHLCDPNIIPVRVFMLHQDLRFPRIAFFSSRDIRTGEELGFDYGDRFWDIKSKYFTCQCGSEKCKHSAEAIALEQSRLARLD
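Signal arises when biotinylated H3K9 peptide, once monomethylated, bridges streptavidin donor and antibody-captured acceptor beads. Enzyme at 20 nM was preincubated 15 min with test compounds; peptide 500 nM and SAM 20 uM then reacted for 2 h.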
BAZ2B block: qHTS Assay for Inhibitors of BAZ2B; Bromodomain adjacent to zinc finger domain protein 2B (Homo sapiens), Q9UIF8; AlphaScreen BAZ2B-H3K14Ac peptide displacement; Potency, µM (highest dose often 114 µM), without a hit: at the top dose activity change, negative = inhibition, actives largely listed as inhibitors; 4.4% of 360,000 active; AID 504333, 2011; further: on the % scale 0 is the no-effect control and ±100 the full control effect; nearly all actives have a fitted effect of over 60% in size
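Compounds, titrated to a top concentration of 110 uM, were incubated 30 min at room temperature with preformed BAZ2B/acetyl-K14 H3 peptide complex (50 nM each). Proximity signal was measured by AlphaScreen after 20 min with beads.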
Sfp PPTase inh: qHTS Assay for Inhibitors of Bacillus subtilis Sfp phosphopantetheinyl transferase (PPTase); Biochemical Sfp PPTase activity, qHTS; 3.5% of 310,000 active; 4'-phosphopantetheinyl transferase ffp (Bacillus subtilis), Q9F4F7; AID 1490, 2009; Potency, µM, for the others: largest response in the series, negative = inhibition, most hits filed as inhibitors;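 further: the enzyme is Sfp with the accession as filed and its product quenches rhodamine fluorescence; 0% = enzyme reaction without inhibitor and -100% = no enzyme wells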
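Buffer: 50 mM Hepes-Na pH 7.6, 10 mM MgCl2, 0.01% Nonidet P-40, 0.01% BSA. Enzyme 15 nM, pre-exposed to compound 15 min; substrates then added and fluorescence change tracked over 30 min.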
JMJD2A Tudor: qHTS Assay for Inhibitors of JMJD2A-Tudor Domain; Potency, µM (top dose mostly 114 µM), for inactives: at the top dose activity change, negative = inhibition, most hits filed as inhibitors; 4.4% of 390,000 active; Lysine-specific demethylase 4A (Homo sapiens), O75164; AlphaScreen JMJD2A-Tudor / H3K4me3 peptide binding; further: on the % scale 0 is the no-effect control and ±100 the full control effect; nearly all actives have a fitted effect of over 50% in size
L3MBTL1 inh: qHTS Assay for the Inhibitors of L3MBTL1 | Potency, µM (top dose mostly 57.1 µM), for inactives: at the highest dose activity, negative = inhibition, most hits filed as inhibitors | AlphaScreen L3MBTL1–H3K9me1 peptide binding | 0.66% of 230,000 active | Lethal(3)malignant brain tumor-like protein 1 (Homo sapiens), Q9Y468; further: on the % scale 0 is the no-effect control and ±100 the full control effect; nearly all actives have a fitted effect of over 60% in size
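L3MBTL1 (50 nM) pre-complexed 30 min with biotinylated H3(1-15)K9me1 peptide (75 nM), then compounds added for 30 min at room temperature; AlphaScreen streptavidin donor/nickel chelate acceptor beads (10 ug/mL final) read after 30 min dark incubation.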
HP1b binding inh: HTS for Inhibitors of HP1-beta Chromodomain Interactions with Methylated Histone Tails; AlphaScreen HP1-beta / biotin-H3K9me3 peptide binding; Chromobox protein homolog 1 (Homo sapiens), P83916; AID 540317, 2011; 0.56% of 390,000 active; Potency, µM (titrated, usually from 114 µM), for the others: at the highest dose activity change, negative = inhibition, most hits filed as inhibitors; further: nearly all actives have a fitted effect of over 70% in size
Target sequence (P83916 whole entry, looked up): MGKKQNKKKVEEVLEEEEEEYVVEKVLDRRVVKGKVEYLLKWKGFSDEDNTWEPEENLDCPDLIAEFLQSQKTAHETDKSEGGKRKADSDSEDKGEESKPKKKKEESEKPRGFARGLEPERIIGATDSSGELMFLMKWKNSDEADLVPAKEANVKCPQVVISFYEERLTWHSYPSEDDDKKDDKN
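HP1-beta protein (50 nM final) preincubated 30 min at room temperature with biotinylated H3(1-18)K9me3 peptide (50 nM) in PBS pH 7.4, 0.01% Tween-20, then compound added for 30 min. AlphaScreen streptavidin donor/nickel chelate acceptor beads (10 ug/mL final), 30 min dark, luminescence read.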
Numbers without * were called inactive; ? = inconclusive; · = no result shown; [ ] = dose if it differs, or a comment. The call rests on the fitted dose curve; in most records, active means well fitted curve in the direction sought with a large enough effect; inconclusive means small, poorly fitted or top-dose-only effect, or another doubt; inactive means no such curve, though single readings can be large; an effect the other way counts as inactive or inconclusive. Potency means the concentration at half of the fitted maximal effect.

SMILES	G9a inh	BAZ2B block	Sfp PPTase inh	JMJD2A Tudor	L3MBTL1 inh	HP1b binding inh
CCc1cccc(C)c1NC(=O)c1ccc2c(c1)CCN2S(=O)(=O)c1ccc(Cl)cc1	-1%[59 µM]	0%	·	-20%	·	14%
O=C(COc1cc2oc(=O)c3c(c2cc1Cl)CCCC3)N1C[C@H]2C[C@@H](C1)c1cccc(=O)n1C2	-18%	-35%	4%	-20%	-2%	1%
C(=N\NC1=Nc2cccc3cccc1c23)/c1ccccc1	-5%[59 µM]	?	?	-29%	-7%	-11%
CCN1C(=O)c2cccc3c(N)ccc(c23)C1=O	50µM*	3%	-14%	3%	·	58%
C#CCOCCOCCOCCNc1nc(N2CCN(C(=O)[C@H]([C@@H](C)CC)n3cc([C@@H](N)Cc4ccc(O)cc4)nn3)CC2)nc(N2CCN(C(=O)[C@H](CCCCN)n3cc([C@@H](N)C(C)CC)nn3)CC2)n1 (stereo partly specified)	?	79µM*	16%	50µM*	-11%	-2%
Cn1cnnc1SCc1ccc(-c2ccc(Br)cc2)o1	?	-38%	45µM*	-35%	-6%	-8%
O=C1OCC2=C1C(c1cccc(Cl)c1)CC(=O)N2c1ccc(C(F)(F)F)cc1 (stereo unspecified)	2%[59 µM]	-15%	·	-10%	·	17%
Cc1cc(C)c(NC(=O)CCn2c(=O)c3cccn3c3ccccc32)c(C)c1	-10%[59 µM]	-36%	·	-26%	·	-4%
COCCNC(=O)C(c1ccc(F)cc1)N(C(=O)CCC(=O)Nc1ccccn1)c1ccc(C)cc1 (stereo unspecified)	-11%[59 µM]	-1%	30%	-7%	·	25%
CN1CCN(C(=O)c2cc3nc(-c4ccc(F)cc4)cc(C(F)(F)F)n3n2)CC1	15%[59 µM]	15%	-10%	3%	-2%	34%
CCCN1CNc2c(c(=O)[nH]c(=S)n2CCc2cccc(C)c2)C1	·	·	·	-7%	·	33%
COc1ccccc1C(=O)N/C(=C/c1ccc2c(c1)OCO2)C(=O)Nc1ccc(C(=O)O)cc1	-13%	-18%	8%	-4%	·	20%
COc1ccc(NC(=O)C2CCN(S(=O)(=O)c3cccc4nonc34)CC2)cc1	45µM*	2%	8%	6%	·	27%
COC(=O)CCNC(=O)Cc1ccc(S(=O)(=O)N2CCCCC2)s1	50µM*	-2%	·	-26%	-6%	-3%
O=c1c(N2CCN(c3ccc(F)cc3)CC2)csc2ccc(F)cc12	-5%[59 µM]	-29%	·	-16%	·	25%[57 µM]
COCC(=O)NNS(=O)(=O)c1ccccc1[N+](=O)[O-]	18µM*	-8%	3%	-15%	10%	29%
CCOc1ccc(CCNCc2c(C(=O)O)c(C)n(Cc3ccccc3F)c2C)cc1	-8%[59 µM]	?	·	-31%	·	-4%
CC(O)CNCCCOc1ccc(Cl)cc1C(C)(C)C (stereo unspecified)	·	?	?	0.89µM*	-3%	?
O=C1/C(=C2\C(=O)N(Cc3ccc(F)cc3)c3ccccc32)SC(=S)N1CCS(=O)(=O)O	?	14µM*	-11%	10µM*	·	?
CCC1(C)Cc2c(sc3nn[nH]c(=O)c23)CO1 (stereo unspecified)	40µM*	-3%	-26%	-11%	·	-19%
O=C(NC(=S)NNC(=O)c1ccccc1O)c1ccc(F)cc1	4%	?	18%	56µM*	-30%	9%
Cc1cccc(N=N/C(=C\O)C(=O)c2ccc(Br)cc2)c1	11µM*	?	-12%	?	?	-9%
CC(=O)c1c(C)[nH]c(C(=O)Nc2nc(C)cs2)c1C	-36%	50µM*	0%	-8%	-1%	13%
